For 8 compounds, Potency and outcome results are on record in PubChem BioAssay (Tox21).

The structures appear in SMILES notation. A number with no mark means an inactive call. Results filed as inconclusive are left out. Activity calls are given as the source filed them. Unless noted, calls come from the whole dose curve; as a rule, active = well fitted curve in the direction sought with a large enough effect in the repeat runs; inconclusive = weak or mixed curves; inactive = no such curve, though single readings can be large; an effect the other way counts as inactive or inconclusive.

Test [1] is described as follows: A CellTox Green Cytotoxicity Assay to monitor cytotoxicity in HEK293 cells - 32 hour (AID 1224881). Note: nearly all actives have a fitted effect of over 40% in size. Note: potency is the fitted concentration of half-maximal effect. The method in brief: (§1)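 HEK293 cells, 600/well, were preincubated 5 hours and then exposed to compounds at 37 C for up to 40 hours. A cell-impermeant cyanine dye staining dead-cell DNA was read by fluorescence at 0, 8, 16, 24, 32 and 40 h time points.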
A short description of test [2]: A CellTox Green Cytotoxicity Assay to monitor cytotoxicity in HepG2 cells - 32 hour (AID 1224883). Note: nearly all actives have a fitted effect of over 50% in size. In outline:
(§2)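 HepG2 cells, 600/well, preincubated 5 h with CellTox Green dye, then exposed to Tox21 compounds in DMSO at 37 C for up to 40 h. Dead-cell DNA fluorescence read at the indicated time point.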

The nature of test [3]: qHTS RealTime-Glo MT Cell Viability Assay in HepG2 cells - 16 hour (AID 1224885). Note: nearly all actives have a fitted effect of over 50% in size. The method in brief: (§3)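 qHTS, HepG2, 600 cells/well, RealTime-Glo (NanoLuc + prosubstrate) added with cells; 5 h preincubation; DMSO compound addition; 37 C; luminescence at 0/8/16/24/32/40 h.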
(Quantitative high-throughput screening tests each substance at several concentrations.)

Test [4] is described as follows: A CellTox Green Cytotoxicity Assay to monitor cytotoxicity in HEK293 cells - 16 hour (AID 1224888). Note: nearly all actives have a fitted effect of over 35% in size. In outline: as §1
Test [5] in a line: qHTS RealTime-Glo MT Cell Viability Assay in HepG2 cells - 0 hour (AID 1224889). Note: nearly all actives have a fitted effect of over 50% in size. The method in brief:
as §3

Test [6] can be described thus: A CellTox Green Cytotoxicity Assay to monitor cytotoxicity in HepG2 cells - 8 hour (AID 1224890). Note: nearly all actives have a fitted effect of over 45% in size. The method in brief: as §2
In test [7] the target is Estrogen receptor (Homo sapiens) (UniProt P03372). The test is described as follows: qHTS assay to identify small molecule antagonists of the estrogen receptor alpha (ER-alpha) signaling pathway using the BG1 cell line in the presence of 0.1 nM 17-beta-estradiol (AID 1259244). Note: nearly all actives have a fitted effect of over 50% in size. Note: potency is the fitted concentration of half-maximal effect. The method in brief: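 VM7Luc4E2 cells (endogenous full-length ER-alpha, 4×ERE-luciferase), kept 5 days in phenol red-free, charcoal-stripped FBS medium; 4,000 cells/well. Compounds added with 0.1 nM (final) 17beta-estradiol, 22 hr at 37C; luminescence read with ONE-Glo after 30 min.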
Sequence of Estrogen receptor (Homo sapiens) (P03372 whole entry, looked up): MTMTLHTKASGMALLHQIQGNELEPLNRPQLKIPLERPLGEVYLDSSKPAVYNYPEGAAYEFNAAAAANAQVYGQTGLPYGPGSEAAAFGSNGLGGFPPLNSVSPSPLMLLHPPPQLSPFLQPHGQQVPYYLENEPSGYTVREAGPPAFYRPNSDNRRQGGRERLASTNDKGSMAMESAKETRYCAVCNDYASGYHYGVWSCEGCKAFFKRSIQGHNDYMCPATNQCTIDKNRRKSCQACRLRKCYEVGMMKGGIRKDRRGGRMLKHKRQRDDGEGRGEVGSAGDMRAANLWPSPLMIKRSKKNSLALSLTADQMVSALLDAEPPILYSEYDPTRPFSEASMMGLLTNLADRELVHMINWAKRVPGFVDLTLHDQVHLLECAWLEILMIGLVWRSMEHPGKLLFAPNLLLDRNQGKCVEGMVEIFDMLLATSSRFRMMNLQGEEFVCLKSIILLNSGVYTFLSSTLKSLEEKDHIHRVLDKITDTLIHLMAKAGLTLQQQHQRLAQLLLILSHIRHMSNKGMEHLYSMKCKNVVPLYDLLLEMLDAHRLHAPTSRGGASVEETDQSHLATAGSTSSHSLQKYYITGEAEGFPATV

Test [8] is described as follows: qHTS assay to identify small molecule phospholipidosis (PLD) inducers (AID 1259344; active = well fitted curve in the direction sought with a large enough effect; an effect the other way counts as inactive or inconclusive; note: potency is the fitted concentration of half-maximal effect). The method in brief: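 Phospholipidosis is scored by imaging LipidTOX-stained pits in HepG2 cells exposed to compound for 24 h at 37 C; pit counts and integrated intensities per well and per cell serve as outputs.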
Test [9] can be described thus: qHTS assay to identify small molecule HDAC inhibitors (AID 1259364). Note: top concentration of the series differs between compounds; nearly all actives have a fitted effect of over 45% in size. In outline:
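Wild-type HCT-116 cells, plated overnight at 37 C, exposed to compounds 2 hr at 37 C; luminogenic HDAC-Glo substrate then added 30 min at room temperature. Luminescence reports relative endogenous class I/II HDAC activity.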

Test [10] in a line: qHTS assay to identify small molecule agonists of the sonic hedgehog signaling (Shh) pathway - cell viability counter screen (AID 1259366). Note: nearly all actives have a fitted effect of over 50% in size. Note: potency is the fitted concentration of half-maximal effect. The method in brief: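 Cells are plated at 2,000 per well and left 4hr at 37C, 5% CO2 before compound addition. After 23hr of treatment, CellTiter-Fluor reagent is added for 1hr at 37C and fluorescence is measured.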
The nature of test [11]: qHTS assay to identify small molecule agonists of the sonic hedgehog signaling (Shh) pathway (AID 1259368; calls by dose curve;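 note: NIH/3T3-derived 3T3Gli1-Luc cells carrying a stable Gli1-driven firefly luciferase reporter; series mostly up to about 92 µM; nearly all actives have a fitted effect of over 15% in size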). The method in brief:
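NIH/3T3-derived 3T3Gli1-Luc cells with stably integrated Gli1-driven firefly luciferase, 2,000 cells/well, compounds added after 4 hr. Incubated 24 hr at 37C, 5% CO2; luminescence read after 30 min with luciferase reagent at room temperature.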

The nature of test [12]: A CellTox Green Cytotoxicity Assay to monitor cytotoxicity in HEK293 cells - 8 hour (AID 1224884). Note: nearly all actives have a fitted effect of over 35% in size. In outline: as §1
The nature of test [13]: qHTS RealTime-Glo MT Cell Viability Assay in HEK293 cells - 24 hour (AID 1224886). In outline:
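Assay medium contained NanoLuc luciferase plus cell-permeant prosubstrate, added with HEK293 cells at 600 cells/well. After 5 h at 37 C/5% CO2 compounds were added; plates stayed at 37 C for 40 h with serial luminescence reads.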

Test [14] can be described thus: qHTS RealTime-Glo MT Cell Viability Assay in HEK293 cells - 8 hour (AID 1224887). In outline: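 600 cells/well were plated with the nonlytic NanoLuc/prosubstrate reagent, pre-incubated 5 h, then given 23 nL of compound in DMSO. Incubation at 37 C for 40 h, with luminescence from viable-cell-reduced substrate read repeatedly from 0 h.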
A short description of test [15]: qHTS assay to identify small molecule antagonists of the estrogen receptor alpha (ER-alpha) signaling pathway using the BG1 cell line in the presence of 0.1 nM 17-beta-estradiol - cell viability counter screen (AID 1259241). Note: nearly all actives have a fitted effect of over 40% in size. In outline:
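Cells were plated and left 24 hr, compounds in DMSO were pinned in, 17beta-estradiol was added to 0.1 nM final, and after 22 hr CellTiter-Fluor reagent was added for 30 min before fluorescence was read.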

Test [16] in a line: qHTS assay to identify small molecule antagonists of the androgen receptor (AR) signaling pathway using the MDA cell line in the presence of 0.5 nM R1881 - cell viability counter screen (AID 1259242). Note: nearly all actives have a fitted effect of over 45% in size. In outline:
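MDA-kb2 cells (MMTV-luciferase, AR/GR responsive) were treated with compounds plus 0.5 nM R1881 (final) for 16 hr at 37C, 0% CO2. Viability was then read in the same wells as live-cell protease fluorescence (CellTiter-Fluor, 30 min).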

A short description of test [17]: qHTS assay to identify small molecule HDAC inhibitors - cell viability counter screen (AID 1259365). In outline:
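Counter screen in wild-type HCT-116 cells: compounds dissolved in DMSO are pin-transferred onto overnight-plated cells and left 2hr at 37C. ATP-based CellTiter-Glo luminescence then measures viable cells.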

Test [18] is described as follows: qHTS assay to identify small molecule antagonists of the sonic hedgehog signaling (Shh) pathway - cell viability counter screen (AID 1259367). Note: nearly all actives have a fitted effect of over 55% in size. The method in brief:
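Cells: 3T3 Gli1-Luc, 2,000/well, 4 hr pre-incubation. Compounds in DMSO, then conditioned medium. Incubation 24 hr, 37C, 5% CO2. CellTiter-Fluor at 23 hr, 1 hr, fluorescence.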

Test [19] in a line: A CellTox Green Cytotoxicity Assay to monitor cytotoxicity in HepG2 cells - 0 hour (AID 1224882). Note: nearly all actives have a fitted effect of over 35% in size. In outline:
as §2

The target of test [20] is Androgen receptor (Homo sapiens) (UniProt P10275). The test is described as follows: qHTS assay to identify small molecule antagonists of the androgen receptor (AR) signaling pathway using the MDA cell line in the presence of 0.5 nM R1881 (AID 1259243). In outline: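 MDA-kb2 cells (MMTV-luciferase, responsive to AR and GR) at 3,000/well, rested 5 h at 37C, 0% CO2, then given compounds plus 0.5 nM R1881 (final) for 16 hr. Luciferase read with ONE-Glo after 30 min at room temperature.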
Sequence of Androgen receptor (Homo sapiens) (P10275 whole entry, looked up): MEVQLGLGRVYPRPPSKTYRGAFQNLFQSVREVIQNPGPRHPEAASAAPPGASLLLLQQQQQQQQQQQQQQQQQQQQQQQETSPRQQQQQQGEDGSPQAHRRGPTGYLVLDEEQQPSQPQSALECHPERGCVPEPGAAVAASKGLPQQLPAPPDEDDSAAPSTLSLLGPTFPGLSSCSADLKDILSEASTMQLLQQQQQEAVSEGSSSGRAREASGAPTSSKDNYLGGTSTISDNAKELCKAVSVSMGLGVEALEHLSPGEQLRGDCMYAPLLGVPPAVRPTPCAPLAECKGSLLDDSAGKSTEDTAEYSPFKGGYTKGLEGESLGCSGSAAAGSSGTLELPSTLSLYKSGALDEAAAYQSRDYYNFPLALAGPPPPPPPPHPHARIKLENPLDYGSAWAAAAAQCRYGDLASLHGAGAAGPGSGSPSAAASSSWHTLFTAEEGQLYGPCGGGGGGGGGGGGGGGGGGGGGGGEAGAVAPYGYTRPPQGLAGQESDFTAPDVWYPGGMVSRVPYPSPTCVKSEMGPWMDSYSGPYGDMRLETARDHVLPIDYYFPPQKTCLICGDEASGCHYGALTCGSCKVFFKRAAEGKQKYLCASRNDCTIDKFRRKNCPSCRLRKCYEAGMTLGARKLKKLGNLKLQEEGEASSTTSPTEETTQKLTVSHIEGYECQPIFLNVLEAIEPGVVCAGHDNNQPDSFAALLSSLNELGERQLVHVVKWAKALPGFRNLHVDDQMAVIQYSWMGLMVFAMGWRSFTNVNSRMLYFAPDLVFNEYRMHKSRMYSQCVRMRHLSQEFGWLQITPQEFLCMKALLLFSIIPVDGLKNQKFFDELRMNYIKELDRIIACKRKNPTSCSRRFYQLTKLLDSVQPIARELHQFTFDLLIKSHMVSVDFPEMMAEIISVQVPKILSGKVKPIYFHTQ

In the case of `O=C1[C@H]2CCCC[C@H]2C(=O)N1CCCCN1CCN(c2nsc3ccccc23)CC1`, the Potency entry in test [1], in test [2], in test [3], in [4], in [5] and in [6] was “inactive” throughout. Besides, the Potency entry in test [7] and in test [9] was “inactive” throughout. Also, the Potency in [8] is 14.1 µM (active); in test [10], 15 µM (active). The compound was classed as inactive in test [11].
On to `CCCCCCCCCCCc1ccccc1`, for which the Potency entry in test [1], in test [2], in test [12], in test [3], in [13] and in test [14] was “inactive” each time. Besides, the Potency result in test [4], in test [5], in [6], in test [15], in [16] and in [7] was “inactive” throughout. Besides, the Potency result in test [9], in test [17], in [10] and in [18] was “inactive” in each case. In [11], the compound was classed as inactive.
Take `COCC(C)OC(C)=O` (stereo not drawn): the Potency entry in [1], in test [2], in test [12], in [3], in [13] and in [14] was “inactive” each time. The Potency result in [4], in test [5], in test [6], in [15], in test [16] and in [7] was “inactive” throughout. In addition, the Potency entry in test [9], in test [17], in test [10] and in [18] was “inactive” in each case. Further, the compound was classed as inactive in test [11].
In the case of `COc1ccc(C(=O)Nc2nc3ccccc3c(NCc3ccccc3)c2C#N)cc1`, the Potency result in [1], in [2], in [12], in [13], in [14] and in test [4] was “inactive” throughout. Besides, the Potency result in [5], in [6], in test [15], in test [16], in test [9] and in [17] was “inactive” each time. In addition, the Potency in test [7] was 10.9 µM (active). Further, in test [11], the outcome was inactive.
As for `CCNc1cc(O)ccc1C`, the Potency in test [1] was 34.3 µM (active). Moreover, the Potency result in test [2], in test [12], in test [3], in test [13], in test [14] and in test [5] was “inactive” in each case. Moreover, the Potency result in test [6], in [15], in test [16], in test [7], in [9] and in test [17] was “inactive” throughout. Further, the result in test [11] was inactive.
On to `C#C[C@]1(O)CC[C@H]2[C@@H]3CCc4cc(OC5CCCC5)ccc4[C@H]3CC[C@@]21C`, for which the Potency entry in test [1], in test [19], in [4], in test [5], in test [15] and in test [16] was “inactive” throughout. Also, the Potency entry in [8], in test [9], in [10] and in test [18] was “inactive” throughout. Also, the outcome in [11] was inactive.
Take `CCC(C)O` (stereo not drawn): the Potency entry in test [1], in test [2], in test [3], in test [13], in [14] and in [4] was “inactive” throughout. Further, the Potency entry in test [5], in [6], in test [15], in test [16], in test [9] and in [17] was “inactive” in each case. The Potency result in test [10] and in test [18] was “inactive” throughout. In addition, the outcome in test [11] was inactive.
As for `CC(C)CC(=O)C1C(=O)c2ccccc2C1=O`, the Potency result in test [1], in test [19], in [3], in test [13], in [4] and in test [5] was “inactive” each time. The Potency entry in [6], in test [15], in test [16], in test [17], in [10] and in test [18] was “inactive” in each case. Moreover, the Potency in test [20] was 48.6 µM (active). In test [11], the compound was classed as inactive.
